Bioassay records from PubChem.
ELG1 DNA repair – qHTS screen for small molecules that inhibit ELG1-dependent DNA repair in human embryonic kidney (HEK293T) cells expressing luciferase-tagged ELG1; HEK293T ELG1-luciferase reporter, luminescence, 16 h; DNA damage induced by 5-fluorouridine; 330,000 tested, 2.3% active; Potency, µM (titrated, usually from 46.1 µM), without a hit: top-dose activity change, negative = inhibition, usual class: inhibitors; note: potency is the fitted concentration of half-maximal effect; nearly all actives have a fitted effect of over 55% in size
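Cells (2,000 per well) received 5-fluorouridine plus test compound or DMSO and were incubated 16 hr at 37 °C, 5% CO2. Luciferase activity was read by luminescence 30 min after ONE-Glo addition; signal suppression marked inhibition of damage-induced ELG1 function.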
TDP1 cell noCPT – qHTS for Inhibitors of human tyrosyl-DNA phosphodiesterase 1 (TDP1): qHTS in cells in absence of CPT; DT40 Tdp1-/- hTDP1 cells, no CPT, ATP luminescence, 48 h; Potency, µM (doses to about 46.2 µM), for inactives: at the top dose activity change, negative = growth inhibition, usual class: inhibitors; 420,000 tested, 15% active; AID 686978, 2013; note: potency is the fitted concentration of half-maximal effect; nearly all actives have a fitted effect of over 55% in size
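DT40 Tdp1-/-;hTDP1 cells, no CPT (DMSO vehicle only), 400 cells/well; compounds pin-transferred; ≥48 hr, 37 °C; CellTiter-Glo 30 min RT dark, luminescence read.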
HT1080NT lethal – qHTS for induction of synthetic lethality in tumor cells producing 2HG: qHTS for the HT-1080-NT fibrosarcoma cell line; Potency, µM (top dose mostly 46.1 µM), without a hit: at the highest dose activity, negative = less viability, usual class: cytotoxic; 360,000 tested, 1.6% active; HT-1080-NT fibrosarcoma viability, CellTiter-Glo ATP luminescence, 48 h; AID 686970, 2013;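 note: NT is the 2HG producing partner of a matched IDH1 knockdown line; potency is the fitted concentration of half-maximal effect; 0% = DMSO-treated cells and -100% = media-only wells without cells; nearly all actives have a fitted effect of over 55% in size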
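Toxicity toward the 2HG-producing NT line was scored as %Activity, normalised to DMSO and no-cell wells, from CellTiter-Glo luminescence after 48 hours' treatment.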
HT1080 IDH1KD tx – qHTS for induction of synthetic lethality in tumor cells producing 2HG: qHTS for the HT-1080-IDH1KD cell line. 360,000 tested, 2% active. AID 686971, 2013. Potency, µM (doses to about 46.1 µM), for inactives: at the highest dose activity, negative = toxicity, most hits filed as cytotoxic. HT-1080 IDH1 knockdown viability, ATP luminescence, 48 h;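 note: potency is the fitted concentration of half-maximal effect; 0% = DMSO wells and -100% = cell-free medium wells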
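CellTiter-Glo luminescence after 48 h compound exposure at 37 degrees C of IDH1-knockdown HT-1080 cells in 5% FBS RPMI. %Activity scaled between DMSO wells and cell-free media wells, with curves fitted and assigned curve classes.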
IL-1B inflam inh – qHTS for Inhibitors of Inflammasome Signaling: IL-1-beta AlphaLISA Primary Screen | THP-1 LPS/ATP IL-1B secretion, AlphaLISA, 16 h; hits give low values | activity change, % at 57.5 µM | 360,000 tested, 4.7% active | AID 743279, 2014; in the data active = activity change below about -50%; inconclusive = mostly about -30% to -49%
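Secreted IL-1B measured by AlphaLISA bead assay after 16 h compound exposure of THP-1 cells; compounds (final up to 57.5 uM) added 1 h before LPS (250 ng/mL) and ATP (1.25 mM) stimulation; lower signal means less secretion.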
DT40 TDP1 CPT – qHTS for Inhibitors of human tyrosyl-DNA phosphodiesterase 1 (TDP1): qHTS in cells in presence of CPT. AID 686979, 2013. Potency, µM (doses to about 46.2 µM), for the others: top-dose activity change, negative = growth inhibition, most hits filed as inhibitors. chicken DT40 Tdp1-/-;hTDP1 cells + 20 nM CPT, ATP luminescence, 48 h. 420,000 tested, 12% active; note: potency is the fitted concentration of half-maximal effect; nearly all actives have a fitted effect of over 55% in size
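Chicken DT40 Tdp1-/- cells complemented with human TDP1, 400 cells/well, exposed to compounds plus 20 nM camptothecin for at least 48 h at 37 C; viability read as ATP content by CellTiter-Glo luminescence.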
Starred values were filed as active, the others as inactive; u = inconclusive; x = no result shown. Only some compounds are listed: those with a hit (about 19% of all), similar ones and a draw of the others. Unless noted, calls come from the whole dose curve; as a rule, active = well fitted curve in the direction sought with a large enough effect; inconclusive = small, poorly fitted or top-dose-only effect, or another doubt; inactive = no such curve, though single readings can be large; an effect the other way counts as inactive or inconclusive. Unless noted, % is set by controls: 0 for no effect and ±100 for the full control effect.

SMILES	ELG1 DNA repair	TDP1 cell noCPT	HT1080NT lethal	HT1080 IDH1KD tx	IL-1B inflam inh	DT40 TDP1 CPT
CC1C(=O)N(Cc2cn(CC3CCCCC3)nn2)CCS(=O)(=O)N1Cc1ccc(-c2cccc(CO)c2)cc1 (stereo not drawn)	x	23.1µM*	-15.2%	-19.1%	11.5	14.6µM*
Cc1ccc(S(=O)(=O)N2CCN(c3ncnc4scc(-c5ccc(F)cc5)c34)CC2)cc1	u	14.6µM*	-17.9%	-14.2%	40.2	u
COc1ccccc1N(C)S(=O)(=O)c1ccc(C(=O)NCCCN2CCCC2=O)cc1	x	u	3.6%	6.5%	-5.1	u
Cc1nc(NC(=O)c2ccccc2)sc1-c1csc(NCCc2ccccc2)n1	u	16.4µM*	-18.7%	-23.1%	2.2	23.1µM*
COc1cccc(OCC(=O)N2CCC3(CC2)CC(=O)c2ccccc2O3)c1	-5.5%	u	-2.5%	2.1%	-11.5	u
O=C1/C(=C/c2ccc(S(=O)(=O)O)cc2S(=O)(=O)O)CCc2ccccc21	x	-1.3%	25.4%	7.9%	19.7	3.5%
CCC(=O)Nc1cccc(C2=NOC3(C2)C[C@@H](C(N)=O)N(C(=O)C(c2ccccc2)c2ccccc2)C3)c1 (stereo partly drawn)	11.4%	-0.5%	-0.7%	-1.6%	-1.3	-1.1%
CN(Cc1ccccc1)C(=O)c1ccc(NC(=O)Cc2ccc(NC(=O)C3CCCN(C(=O)c4ccccc4)C3)cc2)cc1 (stereo not drawn)	x	u	-0.2%	-10.6%	26.6	-6.6%
Cc1ccc(C(=O)Nc2ccc(-c3csc(C)n3)cc2)cc1	u	-28.6%	u	u	-15.1	7.1%
Cc1c(C)n(Cc2ccccc2)c2ccc(C(=O)OCCCN(C)C)cc12	u	20.6µM*	14.6µM*	13µM*	-108.8*	u
CC1=Nc2cc(C(=O)NCC3CCCO3)ccc2Sc2ccc(C)cc21 (stereo not drawn)	-0.5%	0.92µM*	7.9%	u	5.6	0.581µM*
O=C(C1=C[C@H](c2ccc3c(c2)OCO3)C[C@H](OCc2ccc(CO)cc2)O1)N1CCOCC1	9.8%	-3.7%	6.8%	10.8%	-13.8	4.5%
N#Cc1ccccc1NC(=O)C(=O)NCCCN1CCCC1=O	u	-3.3%	2.7%	1.5%	0.0	-3.1%
Cc1cc(Cl)ccc1NC(=S)NC1CCCC1	1.2%	20.6µM*	4.9%	4.7%	-8.8	u
COc1ccc(OCC(=O)NCC2(N3CCN(C)CC3)CCCCC2)cc1	x	-18.4%	x	x	x	-1.5%
CC(=O)c1cccc(NC(=O)C2C3C=CC(C3=C(c3ccccc3)c3ccccc3)C2C(=O)O)c1 (stereo not drawn)	14.4%	-27.3%	-4.5%	-5.3%	10.8	-10.7%
O=c1[nH]c2ccccc2cc1CN(Cc1cccnc1)S(=O)(=O)c1ccc([N+](=O)[O-])cc1	-2.8%	u	0.4%	8.0%	4.1	-24.5%
CCc1ccc(NC(=O)CCn2nc(C)c(S(=O)(=O)N3CCCCC3)c2C)cc1	-5.8%	18.4µM*	-2.6%	-7.1%	-14.7	23.1µM*
COc1ccc2c(c1)Cc1sc(NC(C)=O)nc1-2	u	4.2%	-3.6%	3.3%	-20.8	-13.3%
O=C(Nc1c(-c2ccccc2)[nH][nH]c1=O)c1cccs1	x	0.3%	17.3%	18.6%	5.3	0.8%
O=C(Nc1nc2c(s1)CCCC2)c1cccs1	u	20.6µM*	u	u	-8.0	u
COc1cc(CNCCc2c[nH]c3ccccc23)ccc1OCc1ccccc1F	9.6%	u	u	u	-56.7*	18.4µM*
